In PubChem BioAssay AID1159577 (Broad Institute, 2015) one finds outcome data, which are given here for 71 compounds.

Among all 1,300 compounds or so, about 240 (18%) were called active. About 8% were inconclusive and are not listed. No rule for the calls is given here. Only a sample is shown. Measured potencies and affinities stand elsewhere.

The assay can be described thus: toxicity to human hepatoma HepG2 cells – cell-based, cherry-picked samples, cytotoxicity control, dose response (AID 1159577). To be noted: HepG2 cytotoxicity counterscreen, plate reader; series mostly up to 19.5 µM. For orientation: Counterscreens check selectivity or assay interference.
For `O=C(Nc1cccc(F)c1)N[C@@H]1CC[C@H](CCNS(=O)(=O)c2cccc(Cl)c2)O[C@H]1CO`, the compound was classed as inactive. Next, `C[C@H]1CN([C@@H](C)CO)C(=O)c2c(c3ccccc3n2C)-c2ccccc2CO[C@H]1CN(C)S(=O)(=O)c1ccccc1C#N`: “inactive”. Next, `COc1ccc(C#Cc2ccc3c(c2)[C@@H]2[C@@H](CCN2C(=O)C2CCC2)[C@H](CO)N3)cc1`: “inactive”; `CN1CCCCN2[C@@H](CO)[C@@H](c3ccc(-c4cccnc4)cc3)[C@@H]2C1`: “inactive”; `O=C(Nc1ccccc1F)N1CCCCN2[C@H](CO)[C@H](c3ccc(C#Cc4cccnc4)cc3)[C@@H]2C1`: “inactive”. In the case of `O=C(Nc1ccccc1F)N1CCCCN2[C@@H](CO)[C@H](c3ccc(C#Cc4cccnc4)cc3)[C@@H]2C1` it was “inactive”; in that of `COCC(=O)Nc1ccc2c(c1)C(=O)N(C)C[C@@H](OC)[C@H](C)CN(CC1CCCCC1)[C@@H](C)CO2`, “inactive”; in that of `CCCN1C[C@H](C)[C@@H](OC)CN(C)C(=O)c2cc(NC(=O)Nc3cccc(F)c3)ccc2OC[C@H]1C`, “inactive”. For `CCC(=O)N[C@H]1C=C[C@H](CC(=O)NCC2CCCCC2)O[C@@H]1CO`, the call was inactive. As to `CCC(=O)N1CCC2(CC1)CN(Cc1ccc3c(c1)OCO3)[C@@H](CO)c1c2c2ccc(OC)cc2n1C`, the call was inactive. For `COc1ccc2c3c([nH]c2c1)[C@H](CO)N(Cc1cccc(F)c1)CC31CCN(Cc2ccccn2)CC1`, the compound was called inactive. Next, `CCCC(=O)Nc1ccc2c(c1)OC[C@@H](C)N(Cc1cc(-c3ccccc3)on1)C[C@@H](C)[C@H](OC)CN(C)C2=O`: “inactive”; `CCCC(=O)N1CC2(C1)CN(S(=O)(=O)c1ccc(C)cc1)[C@@H](CO)c1[nH]c3cc(OC)ccc3c12`: “inactive”; `COc1cccc(-c2ccc([C@H]3[C@H](CO)N4CCCCN(CC5CC5)C[C@@H]34)cc2)c1`: “inactive”. Next, `COc1cccc(S(=O)(=O)N(C)C[C@@H]2OCc3ccccc3-c3c(n(C)c4ccccc34)C(=O)N([C@H](C)CO)C[C@@H]2C)c1`: “inactive”. Next, `COc1ccc2c3c(n(C)c2c1)[C@H](CO)N(C(=O)Nc1ccc(F)cc1)CC31CCN(C(=O)c2cccnc2)CC1`: “inactive”.

On to `CCCC(=O)Nc1ccc2c(c1)OC[C@@H](C)N(Cc1ccc(F)cc1)C[C@@H](C)[C@H](OC)CN(C)C2=O`, for which the outcome was inactive. As for `CC=Cc1ccc2n(c1=O)C[C@H]1[C@H](CO)[C@@H](C(=O)N3CCC(Cc4ccccc4)CC3)N(CCC)[C@@H]21` (mixture of isomers), the call was inactive. Next, `C[C@H](CO)N1C[C@H](C)[C@H](CN(C)S(=O)(=O)c2ccc(F)cc2)OCc2ccccc2-c2c(n(C)c3ccccc23)C1=O`: “inactive”; `Cc1ccc(-c2ccccc2[C@H]2[C@@H](C#N)N(C(=O)c3cccc(F)c3)[C@H]2CO)cc1`: “inactive”.

Turning to `C[C@H]1CN([C@@H](C)CO)C(=O)c2c(c3ccccc3n2C)-c2ccccc2CO[C@@H]1CN(C)S(=O)(=O)c1cccc(F)c1`, the call was inactive. In the case of `C[C@H](CO)N1C[C@H](C)[C@@H](CN(C)C(=O)Nc2ccc3c(c2)OCO3)Oc2ccc(NC(=O)Nc3ccc(C(F)(F)F)cc3)cc2CC1=O` it was “inactive”. Next, `C[C@H](CO)N1C[C@H](C)[C@@H](CN(C)C(=O)Nc2ccc(F)cc2)Oc2ccc(NC(=O)Nc3ccc(C(F)(F)F)cc3)cc2CC1=O`: “inactive”. Next, `C[C@H](CO)N1C[C@H](C)[C@H](CN(C)CC2CC2)Oc2ccc(NC(=O)Nc3ccccc3)cc2CC1=O`: “inactive”.

For the compound `C[C@H]1CN([C@@H](C)CO)C(=O)Cc2cc(NC(=O)Nc3ccc(C(F)(F)F)cc3)ccc2O[C@@H]1CN(C)C(=O)Nc1ccc2c(c1)OCO2`, the compound was called inactive. In the case of `C[C@@H]1CN([C@@H](C)CO)C(=O)Cc2cc(NC(=O)Nc3ccccc3)ccc2O[C@H]1CN(C)CC1CC1` it was “inactive”; in that of `COc1ccc(NC(=O)N(C)C[C@H]2Oc3ccc(NC(=O)Nc4ccc(C(F)(F)F)cc4)cc3CC(=O)N([C@H](C)CO)C[C@@H]2C)cc1`, “inactive”; in that of `O=C(c1cccc(F)c1)N1CC(=O)N2[C@H](C1)[C@@H](c1ccc(-c3cccnc3)cc1)[C@@H]2CO`, “inactive”. Next, `COCC(=O)N1CCC2(CC1)CN(Cc1cccc(OC)c1)[C@@H](CO)c1[nH]c3cc(OC)ccc3c12`: “inactive”. In the case of `C[C@@H]1CN([C@@H](C)CO)C(=O)c2cccc(NC(=O)c3nc4ccccc4s3)c2O[C@@H]1CN(C)C(=O)Nc1cccc2ccccc12` it was “inactive”.

For the compound `Cc1ccc(-c2ccc3c(c2)O[C@@H](CN(C)C(=O)C2CCCCC2)[C@H](C)CN([C@H](C)CO)S3(=O)=O)cc1`, the call was inactive. Next, `N#Cc1cccc(-c2ccc3c(c2)[C@H]2[C@H](CCN2C(=O)c2ccncc2)[C@H](CO)N3)c1`: “inactive”; `COc1cccc(CN2CC3(CN(Cc4ccccn4)C3)c3c([nH]c4cc(OC)ccc34)[C@@H]2CO)c1`: “inactive”. In the case of `COc1ccc2c3c(n(C)c2c1)[C@@H](CO)NCC31CCN(Cc2ccc(-c3ccccn3)cc2)CC1` it was “inactive”. Next, `COc1cccc(CN2CC3(CN(Cc4ccccn4)C3)c3c([nH]c4cc(OC)ccc34)[C@H]2CO)c1`: “inactive”. Turning to `COc1ccc2c3c(n(C)c2c1)[C@H](CO)N(C(=O)Nc1ccc(F)cc1)CC31CCN(Cc2ccccn2)CC1`, the result was inactive. In the case of `COc1ccc(S(=O)(=O)N(C)C[C@@H]2OCc3ccccc3-c3c(n(C)c4ccccc34)C(=O)N([C@H](C)CO)C[C@H]2C)cc1` it was “inactive”; in that of `C[C@@H]1CN([C@@H](C)CO)C(=O)c2c(c3ccccc3n2C)-c2ccccc2CO[C@H]1CN(C)S(=O)(=O)c1ccc(C(F)(F)F)cc1`, “inactive”; in that of `O=C(c1ccccn1)N1CC[C@H]2[C@H](CO)Nc3ccc(-c4ccccc4)cc3[C@H]21`, “inactive”. In the case of `CCC(=O)N1CCC2(CC1)CN(Cc1ccc(Cl)cc1)[C@H](CO)c1[nH]c3cc(OC)ccc3c12` it was “inactive”.

As to `Cc1ccccc1-c1ccc(C2[C@H]3CNC[C@@H]2N3S(=O)(=O)c2cccc(F)c2)cc1` (stereo partly specified), the outcome was inactive. Next, `CC(C)NC(=O)N1[C@H](C#N)[C@H](c2ccc(C#CC3CCCCC3)cc2)[C@@H]1CO`: “inactive”; `N#C[C@@H]1[C@H](c2ccc(C#CC3CCCCC3)cc2)[C@H](CO)N1C(=O)Nc1ccc(F)cc1`: “inactive”. Next, `N#C[C@@H]1[C@@H](c2ccc(C#CC3CCCCC3)cc2)[C@H](CO)N1C(=O)Nc1ccc(F)cc1`: “inactive”; `N#C[C@@H]1[C@@H](c2ccc(C#Cc3ccc(F)cc3)cc2)[C@H](CO)N1C(=O)C1CCCC1`: “inactive”.

As to `OC[C@@H]1[C@@H](c2ccccc2)C2(CN(CCC(F)(F)F)C2)N1Cc1ccccc1`, the result was inactive.

For the compound `O=C(C[C@@H]1C[C@H]2c3cc(NC(=O)Nc4ccccc4)ccc3O[C@H]2[C@H](CO)O1)NCc1ccccc1`, the compound was classed as inactive. Next, `O=C(c1cccnc1)N1CC(=O)N2[C@H](C1)[C@@H](c1ccc(-c3cccnc3)cc1)[C@@H]2CO`: “inactive”; `CN1c2ccc(-c3ccccc3)cc2[C@@H]2[C@@H](CCN2C(=O)c2ccccc2)[C@H]1CO`: “inactive”. Take `CCS(=O)(=O)N1CCCCN2[C@H](CO)[C@@H](c3ccc(-c4cccc(C#N)c4)cc3)[C@@H]2C1`: the call was inactive. Next, `COc1ccc(NC(=O)N2CCCCN3[C@H](CO)[C@H](c4ccc(-c5ccccc5F)cc4)[C@@H]3C2)cc1`: “inactive”; `Cc1cccc(S(=O)(=O)N2CCCCN3[C@H](C2)[C@@H](c2ccc(-c4cccnc4)cc2)[C@@H]3CO)c1`: “inactive”; `CCS(=O)(=O)N1CC(=O)N2[C@H](CO)[C@@H](c3ccc(-c4ccccc4F)cc3)[C@@H]2C1`: “inactive”. Next, `N#C[C@@H]1[C@H](c2ccccc2/C=C/c2ccccc2)[C@H](CO)N1S(=O)(=O)c1ccc(F)cc1`: “inactive”. For `CCCC(=O)Nc1ccc2c(c1)OC[C@@H](C)N(Cc1cccc(F)c1)C[C@@H](C)[C@H](OC)CN(C)C2=O`, the outcome was inactive. In the case of `CC(C)NC(=O)N1[C@H](CO)[C@@H](c2ccccc2)C12CN(Cc1ccc(Cl)cc1)C2` it was “inactive”. For `CO[C@H]1CN(C)C(=O)c2cc(NC(=O)Cc3ccccc3)ccc2OC[C@H](C)N(C(=O)c2ccccc2F)C[C@H]1C`, the call was inactive. In the case of `CCCNC(=O)Nc1ccc2c(c1)OC[C@H](C)N(Cc1ccc(-c3ccccn3)cc1)C[C@H](C)[C@H](OC)CN(C)C2=O` it was “inactive”. Next, `COc1cccc(S(=O)(=O)N2CCC3(CC2)CN[C@H](CO)c2[nH]c4cc(OC)ccc4c23)c1`: “inactive”. Next, `C[C@@H]1CN([C@H](C)CO)S(=O)(=O)c2ccc(C#Cc3ccccc3)cc2O[C@H]1CN(C)C(=O)C1CC1`: “inactive”; `CO[C@@H]1CN(C)C(=O)c2ccc(NC(=O)c3ccc4c(c3)OCO4)cc2OC[C@@H](C)N(Cc2ccc3c(c2)OCO3)C[C@H]1C`: “inactive”. `COc1ccc2c3c([nH]c2c1)[C@@H](CO)N(Cc1cc(F)ccc1F)CC31CCN(C(=O)C2CCC2)CC1`: the call was inactive. Next, `CCS(=O)(=O)N1CCCCN2[C@H](CO)[C@H](c3ccc(-c4cccc(C#N)c4)cc3)[C@H]2C1`: “inactive”. In the case of `CCS(=O)(=O)N1CCCCN2[C@H](CO)[C@H](c3ccc(-c4cccc(C#N)c4)cc3)[C@@H]2C1` it was “inactive”. Regarding `O=C(c1cnccn1)N1CC(=O)N2[C@@H](CO)[C@H](c3ccc(C#CCc4ccccc4)cc3)[C@@H]2C1`, the compound was called inactive. In the case of `C[C@H]1CN([C@@H](C)CO)C(=O)c2cc(NC(=O)Nc3ccc(C(F)(F)F)cc3)ccc2O[C@@H]1CN(C)C(=O)Nc1cccc2ccccc12` it was “inactive”; in that of `CCCC#Cc1ccc(CC[C@H]2O[C@H]3CC[C@H](CO)O[C@H]3C[C@@H]2n2cc(C(C)(C)O)nn2)cc1`, “inactive”; in that of `O=C(Nc1ccccc1F)N1CC(=O)N2[C@H](CO)[C@@H](c3ccc(-c4ccccc4)cc3)[C@H]2C1`, “inactive”. Next, `COc1ccccc1NC(=O)N1CCCCN2[C@@H](CO)[C@H](c3ccc(C#CC4CC4)cc3)[C@@H]2C1`: “inactive”; `O=C(Nc1cccc(F)c1)N1CC(=O)N2[C@H](C1)[C@@H](c1ccc(C#CC3CC3)cc1)[C@@H]2CO`: “inactive”. With `COc1ccccc1NC(=O)N1CCCCN2[C@H](C1)[C@H](c1ccc(C#CC3CC3)cc1)[C@@H]2CO`, the compound was called inactive.
